# G9a block: qHTS Assay for Inhibitors of Histone Lysine Methyltransferase G9a; AID 504332, 2011; 8.8% of 350,000 active; G9a H3K9 monomethylation, AlphaScreen, 2 h; Potency, µM (titrated, usually from 102 µM), without a hit: top-dose activity, negative = inhibition, usual class: inhibitors; note: % is set by controls: 0 for no effect and ±100 for the full control effect; nearly all actives have a fitted effect of over 75% in size
# Target sequence (Q96KQ7 913-1193 limits assumed): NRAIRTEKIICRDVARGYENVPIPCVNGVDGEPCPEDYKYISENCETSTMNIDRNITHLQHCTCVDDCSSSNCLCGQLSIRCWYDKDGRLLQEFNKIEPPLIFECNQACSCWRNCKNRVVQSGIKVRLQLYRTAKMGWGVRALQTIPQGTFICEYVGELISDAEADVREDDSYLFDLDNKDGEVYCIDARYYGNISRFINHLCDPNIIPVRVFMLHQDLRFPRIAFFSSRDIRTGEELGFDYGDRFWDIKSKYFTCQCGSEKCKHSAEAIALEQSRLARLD
#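 G9a (20 nM) preincubated 15 min RT with compounds, then 500 nM biotinylated H3K9 peptide and 20 uM SAM added; 2 h RT reaction. Monomethyl-H3K9 product detected by AlphaScreen with anti-H3K9me1 antibody, streptavidin donor and anti-rabbit IgG acceptor beads.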
# BAZ2B block: qHTS Assay for Inhibitors of BAZ2B; Potency, µM (titrated, usually from 114 µM), for the others: at the top dose activity change, negative = inhibition, hits mostly inhibitors; Bromodomain adjacent to zinc finger domain protein 2B (Homo sapiens), Q9UIF8; 4.4% of 360,000 active; AlphaScreen BAZ2B-H3K14Ac peptide displacement; note: % is set by controls: 0 for no effect and ±100 for the full control effect; nearly all actives have a fitted effect of over 60% in size
#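 BAZ2B 50 nM plus b-H3(5-23)K14Ac 50 nM, PBS pH 7.4/0.01% Tween-20, 30 min RT; compound added (max 110 uM), 30 min RT; streptavidin donor/Ni-chelate acceptor beads 10 ug/mL final, 20 min dark; AlphaScreen read.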
# JMJD2A Tudor: qHTS Assay for Inhibitors of JMJD2A-Tudor Domain | AlphaScreen JMJD2A-Tudor / H3K4me3 peptide binding | Potency, µM (doses to about 114 µM), for the others: at the top dose activity change, negative = inhibition, actives largely listed as inhibitors | 4.4% of 390,000 active; note: % is set by controls: 0 for no effect and ±100 for the full control effect; nearly all actives have a fitted effect of over 50% in size
# L3MBTL1 inh: qHTS Assay for the Inhibitors of L3MBTL1 | Lethal(3)malignant brain tumor-like protein 1 (Homo sapiens), Q9Y468 | AlphaScreen L3MBTL1–H3K9me1 peptide binding | Potency, µM (titrated, usually from 57.1 µM), inactives show top-dose activity, negative = inhibition, hits mostly inhibitors | 0.66% of 230,000 active; note: % is set by controls: 0 for no effect and ±100 for the full control effect; nearly all actives have a fitted effect of over 60% in size
#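 Read-out is AlphaScreen signal from streptavidin donor and nickel chelate acceptor beads (10 ug/mL final each) bridging L3MBTL1 (50 nM) and biotinylated K9-monomethylated H3(1-15) peptide (75 nM), after 30 min compound exposure at room temperature.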
# Sfp PPTase inh: qHTS Assay for Inhibitors of Bacillus subtilis Sfp phosphopantetheinyl transferase (PPTase). 4'-phosphopantetheinyl transferase ffp (Bacillus subtilis), Q9F4F7. Biochemical Sfp PPTase activity, qHTS. 3.5% of 310,000 active. Potency, µM, without a hit: largest response in the series, negative = inhibition, usual class: inhibitors;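 note: the enzyme is Sfp with the accession as filed and its product quenches rhodamine fluorescence; 0% = enzyme reaction without inhibitor and -100% = no enzyme wells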
#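 Reaction rates are the 30-min fluorescence difference (ex 525, em 598 nm) in wells containing 15 nM Sfp, 5 uM rhodamine-CoA and 12.5 uM BHQ-2-YbbR at pH 7.6 with 10 mM MgCl2.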
# HP1b binding inh: HTS for Inhibitors of HP1-beta Chromodomain Interactions with Methylated Histone Tails; AID 540317, 2011; 0.56% of 390,000 active; AlphaScreen HP1-beta / biotin-H3K9me3 peptide binding; Potency, µM (titrated, usually from 114 µM), for inactives: at the top dose activity change, negative = inhibition, most hits filed as inhibitors; Chromobox protein homolog 1 (Homo sapiens), P83916; note: nearly all actives have a fitted effect of over 70% in size
# Target sequence (P83916 whole entry, looked up): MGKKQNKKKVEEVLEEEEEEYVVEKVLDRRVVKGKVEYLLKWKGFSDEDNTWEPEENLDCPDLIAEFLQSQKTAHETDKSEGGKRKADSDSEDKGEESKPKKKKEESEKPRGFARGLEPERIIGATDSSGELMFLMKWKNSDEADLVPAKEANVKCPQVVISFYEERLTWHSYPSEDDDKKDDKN
#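 Compound inhibition of the preformed complex between 50 nM HP1-beta and 50 nM biotinylated H3K9me3 peptide was read by AlphaScreen. Buffer was PBS pH 7.4 with 0.01% Tween-20. Incubations ran 30 min at room temperature, with 10 ug/mL donor/acceptor beads.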
# Active calls of the source: *; u = inconclusive; x = not tested or not shown; ! = repeats disagree; [ ] = remark or other dose. Only some compounds are listed: those with a hit (about 12% of all), similar ones and a draw of the others. Calls come from the whole dose curve; as a rule, active = well fitted curve in the direction sought with a large enough effect; inconclusive = small, poorly fitted or top-dose-only effect, or another doubt; inactive = no such curve, though single readings can be large; an effect the other way counts as inactive or inconclusive. Potency is the fitted concentration of half-maximal effect.
SMILES,G9a block,BAZ2B block,JMJD2A Tudor,L3MBTL1 inh,Sfp PPTase inh,HP1b binding inh
O=C(Nc1ccccc1Br)c1cc(S(=O)(=O)NC2CCCCC2)ccc1F,0%[59 µM],13%,-11%,x,x,44%
O=C(N/N=C/c1cccc([N+](=O)[O-])c1)c1ccc2nc[nH]c2c1,3%,-7%,-6%,x,-12%,53%
Cc1cccc(CS(=O)(=O)c2ncc(Cl)c(C(=O)Nc3c(C)cccc3C)n2)c1,35µM*,-17%,-9%,x,-24%,88%
O=C(c1cccc(F)c1)N1CCN(C2CCCCC2)CC1,22µM*,50µM*,22µM*,x,-3%,u
CCCCN1CNC(=S)N(c2ccccc2OCC)C1,-14%[59 µM],15%,-11%,2%,2%,9%
O=C(O)c1ccc(/C=N/NC(=O)c2cc3c(ccc4ccccc43)o2)cc1,u,71µM*,u,x,-25%,31%
COCc1cc(C)nc2c1C(=O)NC(c1ccc(F)cc1)N2Cc1ccccc1 (stereo not drawn),14µM*,-8%,-15%,x,x,4%
Cc1ccc(NC(=O)CSC2=C(C#N)C(c3ccc4c(c3)OCO4)C3=C(CCCC3=O)N2)c(C)c1 (stereo not drawn),50µM*,-34%,-26%,-11%,-15%,30%
CC(=O)n1c2ccccc2c2ccccc21,100%[59 µM],12%,21%,5%,12%,61%
O=C(O)C(Cc1ccccc1)N1C(=O)/C(=C/c2cccnc2)SC1=S (stereo not drawn),x,-32%,16µM*,8%,79µM*,-21%
C1CN(c2nc(N3CCOCC3)nc(N3CCOCC3)n2)CCO1,26%[59 µM],0%,-9%[11.4 µM],1%,16%,25%
CN(C)CCN(C(=O)c1ccc(S(=O)(=O)N(C)c2ccccc2)cc1)c1nc2cc3c(cc2s1)OCO3,35µM*,40µM*,u,x,-14%,-14%
CC(=O)OC[C@]12CC[C@H]3[C@@](C)(CC[C@H]4C(C)(C)CCC[C@]34C)[C@@H]1C[C@H](C1=CC(=O)O[C@@H]1OC(C)=O)O2,x,x,x,-15%,x,x
CCn1c(SCC(=O)N/N=C/C(C)=C/c2ccco2)nnc1-c1ccccc1,13%[59 µM],u,u,-10%,-15%,-16%
C#CCOCCOCCOCCNc1nc(N2CCN(C(=O)[C@H](Cc3cc4ccccc4[nH]3)n3cc([C@@H](N)C(C)CC)nn3)CC2)nc(N2CCN(C(=O)[C@H](CCCCN)n3cc([C@@H](N)CC(C)C)nn3)CC2)n1 (stereo partly drawn),-5%[12.7 µM],35µM*,45µM*,-12%,-4%,-4%
CCc1ccc(NC(=O)C(CC)n2nnc(C(=O)OC)c2C(=O)OC)cc1 (stereo not drawn),-8%[59 µM],3%,-13%,x,x,9%
NC(=S)N/N=C/c1ccc(-c2ccc([N+](=O)[O-])cc2)o1,22µM*,-29%,-13%,-8%,3.5µM*,32%
CCc1ccc(NC(=O)C(=O)NCC(c2cccnc2)N2CCN(c3ccc(F)cc3)CC2)cc1 (stereo not drawn),u,6%,-16%,x,x,32%
COC(=O)c1c(C)oc2ccc(N(C(=O)c3ccncc3)S(=O)(=O)c3ccc(Br)cc3)cc12,-37%[59 µM],-21%,u,x,x,54%
Cc1c(Cl)c(-c2n[nH]c(=S)n2-c2ccccc2)nn1C,8.9µM*,2%,4.5µM*,0%,u,28%
CCCC(=O)NC(c1ccccc1OC)c1ccc2cccnc2c1O (stereo not drawn),-4%,25µM*,56µM*,u,-3%,-11%
COc1ccc(N2CCN(c3oc(-c4ccc(OC)c(OC)c4)nc3C#N)CC2)cc1,-32%[2.33 µM],u,-8%,x,u,7%
Cc1cccc(N=Nc2ccc(O)c3ncccc23)c1,7.1µM*,8.9µM*,32µM*,20µM*,-3%,u
CCOC(=O)c1c(C)[nH]c(C(=O)OCC(=O)N2CCN(S(=O)(=O)c3ccccc3)CC2)c1C,0%,0%,-15%,x,2%,6%
CC1=C(c2ccccc2)[N+](=O)C2(CCCC2)N1[O-],-23%[59 µM],2%,-11%,4%,-17%,13%
SMILES,G9a block,BAZ2B block,JMJD2A Tudor,L3MBTL1 inh,Sfp PPTase inh,HP1b binding inh
COc1nccnc1NS(=O)(=O)c1ccc(N/C=C2\CCCCC2=O)cc1,50µM*,u,-23%,-8%,14%,10%
Cc1ccc(C2NC(c3ccc4c(c3)OCO4)=CC(c3cc(Br)ccc3O)N2)cc1 (stereo not drawn),x,x,-22%[57.1 µM],x,x,11%[57 µM]
COc1ccc(Br)cc1/C=N/NC(=O)CN1CCCCC1,x,2%,1%,22%,6%,26%
CCCN(CCC)C(=O)CSc1nnc2cc(C)c3cc(C)cc(C)c3n12,2.5µM*,-20%,16µM*,x,x,44%
Cc1cc(C)cc(OCC(=O)N2N=C(c3cccnc3)CC2(O)C(F)(F)F)c1 (stereo not drawn),6%,-3%,-10%,-2%,-6%,26%
Cc1nn(-c2ccccc2)c(C)c1/C=N/n1c(-c2ccc(C(C)(C)C)cc2)n[nH]c1=S,29%[0.501 µM],u,u,-16%,-17%,u
N#Cc1c2c(c(Nc3ccc(O)cc3)n3c1nc1ccccc13)CCC2,1.3µM*,-33%,-19%,-3%,5%,24%
CCCCC(=O)N/N=C/c1ccc(-c2ccc([N+](=O)[O-])cc2)o1,-9%,-10%,-12%,-9%,-11%,3%
O=c1c(-c2cccc(F)c2)nc2cncnc2n1-c1ccccc1,-6%[12.7 µM],x,x,x,24%,x
CCCN(C(=O)Cn1cnc2onc(-c3ccc(F)cc3)c2c1=O)c1cccc(Cl)c1,-16%[59 µM],16%[57.1 µM],-5%,x,x,25%
Cc1cc(/C=N/N2CCN(C)CC2)c(C)n1-c1ccc(Cl)cc1,45µM*,u,50µM*,u,-17%,u
CN(C(=O)CSc1nnc(COc2ccccc2)o1)c1ccccc1,-23%[59 µM],79µM*,-25%,x,x,31%
CCc1ccccc1NC(=O)CCCSc1nc2ccccc2s1,2%[59 µM],-5%,-8%,10%,-6%,20%
